Shown are actives, neighbours in structure and some others; about 7.6% of the full set was active somewhere.
ELG1 repair inh = ELG1-dependent DNA repair inhibition; HEK293T ELG1-luciferase reporter, luminescence, 16 h; DNA damage induced by 5-fluorouridine; Potency, µM (highest dose often 46.1 µM), for the others: at the highest dose activity change, negative = inhibition, actives largely listed as inhibitors; hit rate 2.3% among 330,000; also: potency is read from the fitted curve at half-maximal effect; % is scaled to controls: 0 for no effect and ±100 for the full control effect; nearly all actives have a fitted effect of over 55% in size
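DMSO vehicle served as the neutral condition. Each well held 2,000 cells given 5-fluorouridine plus compound; after 16 hr at 37 °C/5% CO2, ONE-Glo was added and luciferase measured 30 min later.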
BRCA1 expr up = BRCA1 expression activation | MCF7-BRCA1-FFLuc reporter, luminescence, 48 h; response scale: scaled: vehicle 0%, 10 µM genistein 100% | Potency, µM (doses to about 46.1 µM), for the others: top-dose activation, usual class: activators | hit rate 1.1% among 380,000; also: potency is read from the fitted curve at half-maximal effect; nearly all actives have a fitted effect of over 80% in size
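Activators of BRCA1 expression were detected as increased firefly luciferase luminescence in engineered MCF7 cells after 48 h compound incubation. Signals were scaled to genistein 10 microM as full activation.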
RORg inh = blocks mouse ROR gamma transcriptional activity; P51450; Drosophila S2 Gal4-RORgamma UAS-luciferase reporter, 20 h; Potency, µM (titrated, usually from 53.6 µM), without a hit: at the highest dose activity change, negative = inhibition, usual class: inhibitors; hit rate 5.4% among 310,000; also: potency is read from the fitted curve at half-maximal effect; % is scaled to controls: 0 for no effect and ±100 for the full control effect; nearly all actives have a fitted effect of over 60% in size
Target sequence (P51450 whole entry, looked up, the tested form may be a part): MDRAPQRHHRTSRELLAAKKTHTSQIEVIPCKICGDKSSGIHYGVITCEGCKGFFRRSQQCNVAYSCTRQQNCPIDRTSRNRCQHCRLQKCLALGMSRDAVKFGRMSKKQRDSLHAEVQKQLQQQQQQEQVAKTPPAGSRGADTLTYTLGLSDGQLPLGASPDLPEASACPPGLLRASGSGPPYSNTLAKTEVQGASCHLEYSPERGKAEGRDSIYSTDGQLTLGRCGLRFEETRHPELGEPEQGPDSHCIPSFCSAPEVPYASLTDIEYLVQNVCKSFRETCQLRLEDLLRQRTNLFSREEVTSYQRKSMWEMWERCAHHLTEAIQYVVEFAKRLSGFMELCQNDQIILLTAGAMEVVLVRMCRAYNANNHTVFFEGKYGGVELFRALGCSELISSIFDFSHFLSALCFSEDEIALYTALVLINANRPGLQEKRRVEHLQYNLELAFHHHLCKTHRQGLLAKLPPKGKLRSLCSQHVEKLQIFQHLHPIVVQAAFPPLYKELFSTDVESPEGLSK
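Schneider cells (Drosophila), stable Gal4 DBD–ROR gamma + UAS-luc; 1 hr cmpd preincubation; Cu2+ induction 700 uM final; 20 hr ambient; luminescence.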
p53 reactivation = mutant p53 re-activation in reporter cells | H1299 p53-A138V BP100-luciferase reporter, luminescence, 24 h | Potency, µM (top dose mostly 92.2 µM), inactives show top-dose activity change, positive = activation, usual class: activators | hit rate 0.063% among 320,000 | AID 504706; also: potency is read from the fitted curve at half-maximal effect; % of control where 0% means no effect; nearly all actives have a fitted effect of over 45% in size
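p53-null H1299 cells stably carrying temperature-sensitive p53-A138V and a BP100-luciferase reporter were pinned with compounds (4-point, 1:5 series) and held 24 hrs at 37 deg C. Luminescence was read 10 min after detection reagent.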
Gal4-VP16 FLuc = counter-screen for ROR gamma inhibitors: Gal4-VP16 reporter | Drosophila S2 Gal4-VP16 UAS-luciferase, luminescence, 20 h | Potency, µM (titrated, usually from 53.6 µM), without a hit: top-dose activity, negative = inhibition, most hits filed as inhibitors | hit rate 3.5% among 310,000 | AID 2546;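 also: Gal4-VP16 expression switched on by copper sulfate through the metallothionein promoter; potency is read from the fitted curve at half-maximal effect; % is scaled to controls: 0 for no effect and ±100 for the full control effect; nearly all actives have a fitted effect of over 50% in size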
Giardia killer = Giardia lamblia killing; hit rate 0.15% among 340,000; activity change, % at 7.66 µM, hits read low; Giardia lamblia trophozoite viability; in the data active = activity change below about -80%; inconclusive = between about -30% and that limit;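 also: parasites exposed to compound for two days anaerobically before the ATP read; % is scaled to controls: 0 for no effect and ±100 for the full control effect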
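Trophozoites 100 cells/well + cpd; 48 hrs, 37 deg C, anaerobic. ATPLite 1-Step added, 15-30 min RT, luminescence read (ATP-based viability).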
Numbers without * were called inactive; ? = inconclusive; . = no result given; [ ] = dose if it differs, or a comment. Unless noted, calls follow the shape of the dose curve; as a rule, active = well fitted curve in the direction sought with a large enough effect; inconclusive = small, poorly fitted or top-dose-only effect, or another doubt; inactive = no such curve, though single readings can be large; an effect the other way counts as inactive or inconclusive.

SMILES	ELG1 repair inh	BRCA1 expr up	RORg inh	p53 reactivation	Gal4-VP16 FLuc	Giardia killer
Cc1ccc(-c2c[n+]3c(n2-c2ccccc2)SCC3)cc1	?	-46%	33%	3%	-10%	-5
O=C(/C=C/Nc1ccc(F)cc1F)c1ccco1	?	-45%	7.9µM*	-6%	7.1µM*	11
O=C(NCCC(=O)N1CCCC(C(F)(F)F)C1)c1ccc(Br)cc1 (stereo not given)	2%	2%	-25%	-5%	-4%	10
C=CCn1c(CCNC(=O)c2ccc(Cl)c(Cl)c2)nnc1SCCOc1ccc(OC)cc1	16µM*	-51%	?	-5%	?	13
O=C1C(=O)c2c(C(=O)c3ccccc3)coc2-c2ccccc21	?	-90%	6.3µM*	?	3.5µM*	-5
COc1ccc(-c2csc(N=C(N)N)n2)cc1	?	?	22%	2%	20%	-1
COc1ccccc1NC(=S)NCCSc1ccc(Cl)cc1	-4%	-8%	18µM*	6%	?	2
CCC(C(=O)Nc1ccc2c(c1)OCCO2)n1nnc2ccccc2c1=O (stereo not given)	?	10µM*	29%	10%	15%	20
O=c1[nH]c(C2CCN(S(=O)(=O)c3cccc(C(F)(F)F)c3)CC2)nc2c1nnn2Cc1cccc(F)c1	-5%	-58%	-11%	-2%	?	-5
CCN1C/C(=C/c2cccc([N+](=O)[O-])c2)C(=O)/C(=C/c2cccc([N+](=O)[O-])c2)C1	2.6µM*	-101%	4µM*	-19%	3.5µM*	-20
COc1ccc(-c2cc(C(=O)N3CCN(c4ccccc4O)CC3)c3ccccc3n2)cc1OC	9.2µM*	-57%	?	-10%	3%	13
O=C(CSc1ccccc1)Nc1ccc(N2CCOCC2)c(F)c1	?	7.9µM*	21%	29%	-10%	-1
Cc1c(C(=O)Nc2nc3ccccc3[nH]2)oc2c(Cl)cccc12	?	5%	10%	?	6.3µM*	4
O=C(O)CCCN1C(=O)/C(=C/c2ccncc2)SC1=S	?	-22%	8.9µM*	?	10µM*	13
Cc1noc(C)c1C(=O)Nc1ccc(C#N)cc1	-3%	-3%	?	-7%	2%	-13
CCn1c(SCC(=O)Nc2ccc(Cl)cc2)nc2nc3c(cc2c1=O)CCCC3	?	-57%	14µM*	-15%	13µM*	11
CNc1nc(-c2ccc3c(c2)CCN3C(=O)c2ccccc2C)cs1	?	2µM*	-36%	11%	-3%	15
O=c1c2c(nc3c(-c4ccccc4)c[nH]n13)CCC2	-16%	-39%	6.3µM*	11%	?	14
CC(C)(C)C(=O)Cn1ncc(N2CCCC2)c(Br)c1=O	?	10µM*	-37%	5%	-15%	-12
Cc1cc(C)n(S(=O)(=O)c2ccccc2[N+](=O)[O-])n1	-7%	-23%	-32%	20%	3%	-87*
O=C(O)c1cc(NC(=O)c2ccccc2F)cc(NC(=O)c2ccccc2F)c1	16%	-25%	2%	13%	2%	6
Cc1ccc(Cl)cc1NC(=S)N(Cc1cccnc1)Cc1ccccc1Cl	?	-29%	?	8%	25µM*	7
Cc1nn(Cc2ccc(C(=O)NN)cc2)c(C)c1Cl	?	-9%	?	0%	-8%	-4
Fc1cccc(C2NN=C(c3ccccc3)S2)c1 (stereo not given)	?	49%	?	?	?	1
Cn1ccsc1=NC(=O)c1ccc(S(=O)(=O)C(F)F)cc1	?	13µM*	1%	17%	1%	2
SMILES	ELG1 repair inh	BRCA1 expr up	RORg inh	p53 reactivation	Gal4-VP16 FLuc	Giardia killer
COc1ccccc1N1CCN(S(=O)(=O)CCNC(=O)c2cccs2)CC1	.	3%	.	.	.	.
O=C(NC(=S)Nc1ccc(S(=O)(=O)N2CCCC2)cc1)C1CCC1	-23%	15%	11µM*	-13%	-2%	-7
CCCOc1ccc(C(=O)NNC(=S)NC(=O)c2ccccc2[N+](=O)[O-])cc1	?	-60%	18µM*	.	20µM*	1
O=C(NN=C1CCCC1)c1ccc(O)cc1	11%	8%	11µM*	-14%	?	-2
Cc1cccc(NC(=S)/N=C(\N)Nc2nc(C)c3ccc(C)cc3n2)c1	?	-58%	1µM*	1%	3.5µM*	14
CC(C)(C)N=C1NN=C(c2ccc(Cl)cc2)CS1	?	?	7.1µM*	?	?	-7
O=C(CCCc1nc2ccccc2s1)N1CCN(c2ccccc2F)CC1	-3%	-10%	48%	8%	2%	-13
O=C1/C(=C/c2cccc(Br)c2)SC(=S)N1CCC(=O)N(CCO)c1ccccc1	?	-62%	-6%	?	-12%	-3
CC(=O)c1c(C)[nH]c(C(=O)COC(=O)c2cccnc2Cl)c1C	?	1%	.	?	.	-8
COc1cc(C(=O)Nc2c(C(=O)O)[nH]c3ccc(C)cc23)cc(OC)c1OC	9%	-28%	4%	-1%	2%	-12
CN(Cc1ccccc1)S(=O)(=O)c1ccccc1[N+](=O)[O-]	13%	-1%	37%	-2%	12%	5
CC(=O)N1CCN(c2ccc(NC(=O)c3ccccc3C)cc2)CC1	?	3%	7%	.	-8%	8
CCOc1ccc(C2C=C(c3ccc(F)cc3)Nc3ncnn32)cc1 (stereo not given)	-7%	?	13µM*	-19%	?	11
C=CCNC(=O)c1ccc2c3n(nc2c1)-c1ccccc1CO3	?	?	?	12%	?	?
O=C(c1cccc(S(=O)(=O)NCCOc2ccccc2)c1)N1CCN(c2ncccn2)CC1	23µM*	-43%	?	-4%	-20%	-6
CN(C1CCCCC1)S(=O)(=O)c1ccc(S(=O)(=O)N2CCN(C(=O)c3ccccc3F)CC2)cc1	18µM*	-40%	0%	2%	-1%	5
CCn1c(C)c(C(C)=O)c(N2CCCC2)nc1=S	0%	8%	7.9µM*	-9%	1%	20
O=C(COc1ccc(Br)cc1)NNC(=S)NCc1ccccc1	-3%	0%	?	2%	?	-14
COc1cccc(Cn2c(=O)c(-c3cc(F)cc(F)c3)nc3cnc(N4CCNCC4)nc32)c1	.	.	2.8µM*	.	?	.
Cn1nccc1C(=O)N/N=C/c1c(O)ccc2ccccc12	?	-19%	3.2µM*	?	2.8µM*	-15
O=C(NCCNC(=O)c1ccccc1O)c1ccccc1O	-17%	0%	15%	6%	-9%	5
Cc1nc2ccccn2c1-c1csc(Nc2ccc(C(=O)O)cc2)n1	?	5%	6%	-6%	1%	-6

Screening results deposited in PubChem by National Center for Advancing Translational Sciences (NCATS).
